# Measured values published in PubChem BioAssay (NCATS).
# “And” between values parts separate entries of the source, which are not always exact repeats. Identical values can stand only once. Records with an inconclusive call do not appear. The source made the active and inactive calls. Unless noted, the call rests on the fitted dose curve; in most records, active means well fitted curve in the direction sought with a large enough effect; inconclusive means small, poorly fitted or top-dose-only effect, or another doubt; inactive means no such curve, though single readings can be large; an effect the other way counts as inactive or inconclusive.
# What was measured:
# [1] = qHTS Assay for Identification of Small Molecule Agonists for NFkB Signaling Pathway. (AID 624478);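 further: compounds tested together with TNF alpha at its EC50 of 10 pM; 0% is about no effect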
# Summary of the method: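 Assay medium contained 0.5% FBS and 10 mM HEPES pH 7.3. Compounds were added together with TNF alpha (10 pM final), incubated 5 h at 37 C, and the beta-lactamase signal was measured fluorometrically.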
# [2] = qHTS Assay for Identification of Small Molecule Antagonists for NFkB Signaling Pathway. (AID 624479; calls by dose curve;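 further: pathway stimulated with TNF alpha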; further: potency means the concentration at half of the fitted maximal effect)
# [3] = Cell Proliferation Assay against the TMD8 Cell Line (AID 651645); conditions: TMD8 DLBCL cell line proliferation/viability; at 46.1 µM (top of the series) unless noted;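 further: cells exposed to compound for 48 h before reading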
# Summary of the method: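 TMD8 ABC DLBCL cells, 500 per well in phenol red-free RPMI with 5% FBS, were treated with compound by pin transfer and incubated 48 hours at 37C, 5% CO2. Viability was read by CellTiter-Glo luminescence, normalised to DMSO (100%) and 9.2 uM bortezomib (0%).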
# [4] = Cell Proliferation Assay against the TMD8 Cell Line (Caspase readout at 16 hrs) (AID 651712); further: potency means the concentration at half of the fitted maximal effect
# Summary of the method: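 Caspase-Glo luminescence after 16 h compound exposure of TMD8 cells, 37 °C, 5% CO2. Medium: RPMI without phenol red, 5% FBS. Normalisation: DMSO = 0%, bortezomib 9.2 uM final = 100%.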
# [5] = Cytotoxicity counterscreen for NFkB agonists and antagonists (AID 624476); further: potency means the concentration at half of the fitted maximal effect
# [6] = qHTS assay for small molecule activators of the nuclear factor-kappa B (NF-kB) signaling pathway (AID 651749; active means well fitted activation curve with a large enough effect in the signal ratio; the % refers to the signal ratio; further: % of control where 0% means no effect); conditions: NF-kB-bla ME-180 cells, beta-lactamase FRET ratio, 16 h; stronger effect = higher value
# Summary of the method: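 NF-kB-bla ME-180 cells, 2,000/well; 23 nL compound or DMSO pinned; 16 hr, 37C/5% CO2; beta-lactamase FRET read-out.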
# [7] = qHTS assay for small molecule disruptors of the mitochondrial membrane potential - 1 hr assay (AID 651754; calls by dose curve; further: potency means the concentration at half of the fitted maximal effect; nearly all actives have a fitted effect of over 35% in size)
# Summary of the method: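 In this qHTS format, a 1 hr compound treatment of HepG2 cells precedes Mito-MPS staining, and membrane potential is judged from aggregate (red) against monomer (green) fluorescence intensity.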
# [8] = qHTS assay for small molecule disruptors of the mitochondrial membrane potential - 5 hr assay (AID 651755; calls by dose curve; further: potency means the concentration at half of the fitted maximal effect; nearly all actives have a fitted effect of over 40% in size)
# Summary of the method: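 Read-out: ratiometric Mito-MPS fluorescence, green monomer (ex 490/em 535) vs red mitochondrial aggregate (ex 540/em 590). HepG2 cells treated 5 hr at 37C before 30 min dye loading.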
# [9] = qHTS assay for small molecule agonists of the antioxidant response element (ARE) signaling pathway (AID 651741; active means well fitted activation curve with a large enough effect in the signal ratio; the % refers to the signal ratio; further: potency means the concentration at half of the fitted maximal effect)
# Summary of the method: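 HepG2 ARE-bla reporter cells, 2,000/well; 5 h settle at 37 C/5% CO2; compound pin transfer (23 nL, DMSO); 16 h at 37 C; LiveBLAzer B/G FRET substrate, 2 h RT; fluorescence intensity read.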
# [10] = qHTS assay for small molecule activators of the p53 signaling pathway (AID 651743; active means well fitted activation curve with a large enough effect in the signal ratio, not every such curve was filed as active; the % refers to the signal ratio; further: % of control where 0% means no effect); conditions: HCT-116 p53RE-bla, beta-lactamase FRET ratio, 16 h; stronger effect = higher value
# Summary of the method: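 Reporter: beta-lactamase driven by p53 response elements, stably integrated in HCT-116 cells. Cells seeded at 4,000/well, 5 h preincubation, compound (DMSO) 16 h at 37 C; B/G FRET substrate 2 h RT; fluorescence intensity read.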
compound,measurement,setting,value
Clc1ccc(-c2nc3sccn3c2C=NOCc2ccc(Cl)c(Cl)c2)cc1,outcome,[1],inactive
same,Potency,[2],inactive
same,viability (% of control),[3],74.9%
same,Potency,[4],inactive
COc1cc(Nc2ncc(F)c(Nc3ccc4c(n3)NC(=O)C(C)(C)O4)n2)cc(OC)c1OC,Potency,[5],13.2 µM (active)
same,outcome,[1],inactive
same,viability (% of control),[3],17.5%
same,Potency,[4],inactive
CN(C)C1CCN(C(=O)c2ccc(NC(=O)Nc3nc(N4CCOCC4)nc(N4CCOCC4)n3)cc2)CC1,Potency,[5],0.0743 µM (active)
same,outcome,[1],inactive
same,Potency,[2],inactive
same,viability (% of control),[3],2.35%
same,Potency,[4],6.62 µM (active)
CC(C)[C@H](CO)Nc1nc(Nc2ccc(C(=O)O)c(Cl)c2)c2ncn(C(C)C)c2n1,Potency,[5],inactive
same,outcome,[1],inactive
same,Potency,[2],inactive
same,viability (% of control),[3],83.7%
same,Potency,[4],inactive
O=C(O)c1cc(O)c2c(c1)C(=O)c1cccc(O)c1C2=O,activation,[6],1% (inactive)
same,Potency,[7],8.41 µM (active)
same,Potency,[8],5.31 µM (active)
O=c1c(O)c(-c2ccc(O)cc2)oc2cc(O)cc(O)c12,Potency,[9],21.7 µM (active)
same,activation,[10],2.31% (inactive) and 6.56% (inactive)
same,activation,[6],-2.22% (inactive) and -4.27% (inactive)
same,Potency,[7],5.31 µM (active)
same,Potency,[8],8.41 µM (active)
CC(C)(C(=O)NCC(F)(F)C(F)(F)F)C(=O)N[C@@H]1C(=O)Nc2ccccc2-c2ccccc21,Potency,[5],inactive
same,outcome,[1],inactive
same,Potency,[2],inactive
same,viability (% of control),[3],61.9%
same,Potency,[4],inactive
CC(=O)N(C)C1(c2ccccc2)CCN(CCC[C@]2(c3ccc(Cl)c(Cl)c3)CCCN(C(=O)c3ccccc3)C2)CC1,Potency,[5],23.5 µM (active)
same,outcome,[1],inactive
same,viability (% of control),[3],1.74%
same,Potency,[4],11.8 µM (active)
O=C1C(Cl)=C(NCCN2CCOCC2)C(=O)c2ncccc21,Potency,[5],2.35 µM (active)
same,outcome,[1],inactive
same,Potency,[2],2.11 µM (active)
same,viability (% of control),[3],3.41%
same,Potency,[4],inactive
CCOC(CN1C(=O)[C@](CC(=O)Nc2ccc(C)cc2)(NC(=O)Nc2ccc(C)cc2)c2ccccc21)OCC,outcome,[1],inactive
same,Potency,[2],18.8 µM (active)
same,viability (% of control),[3],16.8%
CO[C@H]1C=CC=C(C)C(=O)NC2=CC(=O)C(NCCN(C)C)=C(C[C@@H](C)C[C@H](OC)[C@@H](O)[C@@H](C)C=C(C)[C@@H]1OC(N)=O)C2=O,outcome,[1],inactive
same,viability (% of control),[3],3.74%
CO[C@H]1C[C@@H]2CC[C@@H](C)[C@@](O)(O2)C(=O)C(=O)N2CCCC[C@@H]2C(=O)O[C@H]([C@H](C)C[C@@H]2CC[C@H](OCCO)[C@H](OC)C2)CC(=O)[C@H](C)C=C(C)[C@@H](O)[C@@H](OC)C(=O)[C@H](C)C[C@H](C)C=CC=CC=C1C,outcome,[1],inactive
same,viability (% of control),[3],-0.307%
same,Potency,[4],inactive
O=C(Nc1ccccc1-c1cn2c(CN3CCNCC3)csc2n1)c1cnc2ccccc2n1,outcome,[1],inactive
same,Potency,[2],inactive
same,viability (% of control),[3],2.49%
same,Potency,[4],inactive
COc1cc2nc(-c3ccc(N4CCN(C)CC4)cc3)nc(NCCN3CCOCC3)c2cc1OC,Potency,[2],inactive
same,viability (% of control),[3],1.8%
CO[C@@H](C(=O)N1Cc2[nH]nc(NC(=O)c3ccc(N4CCN(C)CC4)cc3)c2C1)c1ccccc1,Potency,[5],inactive
same,outcome,[1],inactive
same,viability (% of control),[3],3.09%
COc1cccc2c1CCCC2CCCN1CCN(C2CCCCC2)CC1 (stereo not drawn),Potency,[5],inactive
same,outcome,[1],inactive
same,Potency,[2],inactive
same,viability (% of control),[3],1.09%
same,Potency,[4],23.5 µM (active)
COc1cc2ncnc(-n3nc(-c4ccccn4)nc3N)c2cc1OC,outcome,[1],inactive
same,Potency,[2],1.88 µM (active)
same,viability (% of control),[3],1.94%
same,Potency,[4],16.6 µM (active)
CC(C)(C)c1cc(C(=O)O)c(NC(=O)Nc2ccc3[nH]ncc3c2)s1,Potency,[5],inactive
same,outcome,[1],inactive
same,Potency,[2],inactive
same,viability (% of control),[3],99.7%
same,Potency,[4],inactive
c1ccc2c(-c3cnn4cc(-c5ccc(N6CCNCC6)cc5)cnc34)ccnc2c1,Potency,[2],18.8 µM (active)
same,viability (% of control),[3],0.905%
N#Cc1ccc(NC(=O)Nc2ccccc2Br)c2n[nH]nc12,Potency,[5],inactive
same,Potency,[2],inactive
same,viability (% of control),[3],12.8%
same,Potency,[4],inactive
O=c1cc(-c2ccccc2)oc2cc(O)cc(O)c12,Potency,[9],10.9 µM (active)
same,activation,[10],22.8% (inactive)
same,activation,[6],-2.47% (inactive)
CCOc1ccc(Nc2nc(-c3c(C)nc4ccccn34)cs2)cc1,outcome,[1],inactive
same,viability (% of control),[3],5.58%
same,Potency,[4],0.105 µM (active)
